Screens deposited in PubChem by National Center for Advancing Translational Sciences (NCATS).
Tb PYK inh – qHTS of Trypanosoma Brucei Inhibitors. hit rate 0.12% among 410,000. Potency, µM (doses to about 76.8 µM), inactives show top-dose activity, negative = inhibition, most hits filed as inhibitors. pyruvate kinase (Trypanosoma brucei), Q57TT1. AID 624173, 2012. TbPYK enzyme, Kinase-Glo Plus ATP luminescence, 45 min; also: potency is read from the fitted curve at half-maximal effect; nearly all actives have a fitted effect of over 50% in size
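Enzyme and substrate buffer are dispensed first and compound is pin-transferred. ADP at 130 uM final then starts the reaction, which runs 45 min at room temperature. Detection reagent is added for 10 min before luminescence is imaged.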
HCMV antiviral – qHTS Assay for inhibitors of the human cytomegalovirus (HCMV); HFF cells, HCMV-luciferase reporter, 72 h; hits give low values; activity change, negative = inhibition, % at 57.5 µM; hit rate 4.5% among 410,000; in the data active = activity change below about -60%; inconclusive = no clear call, values can overlap the other calls; inactive = above about -39%
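Two-dose cell screen: HFF monolayers treated with compounds and infected with luciferase-expressing HCMV at 1 PFU/cell, 72 h at 37C, then lysed for luciferase measurement.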
VACV mCherry inh – qHTS for Stage-Specific Inhibitors of Vaccinia Orthopoxvirus: mCherry Reporter Primary qHTS; Vaccinia virus mCherry reporter infection, fluorescence; Potency, µM (series often up to 36.5 µM), for the others: at the highest dose activity change, negative = inhibition, actives largely listed as inhibitors; hit rate 0.63% among 310,000; calls by dose curve; tested in A549 cells; also: potency is read from the fitted curve at half-maximal effect; nearly all actives have a fitted effect of over 35% in size
VACV Venus inh – qHTS for Stage-Specific Inhibitors of Vaccinia Orthopoxvirus: Venus Reporter Primary qHTS. Vaccinia virus Venus reporter expression, fluorescence. Potency, µM (series often up to 36.5 µM), for inactives: at the top dose activity change, negative = inhibition, usual class: inhibitors. hit rate 0.46% among 330,000. AID 720580, 2013; calls by dose curve; tested in A549 cells; also: potency is read from the fitted curve at half-maximal effect; nearly all actives have a fitted effect of over 30% in size
LmPK inhibitor – qHTS Assay for Inhibitors of Leishmania Mexicana Pyruvate Kinase (LmPK); purified LmPK, Kinase-Glo ATP luminescence, 1 h; Potency, µM (highest dose often 57.5 µM), for the others: top-dose activity change, negative = inhibition, actives largely listed as inhibitors; hit rate 0.37% among 290,000; AID 1721, 2009; also: potency is read from the fitted curve at half-maximal effect
Target sequence (Q27686 whole entry, looked up): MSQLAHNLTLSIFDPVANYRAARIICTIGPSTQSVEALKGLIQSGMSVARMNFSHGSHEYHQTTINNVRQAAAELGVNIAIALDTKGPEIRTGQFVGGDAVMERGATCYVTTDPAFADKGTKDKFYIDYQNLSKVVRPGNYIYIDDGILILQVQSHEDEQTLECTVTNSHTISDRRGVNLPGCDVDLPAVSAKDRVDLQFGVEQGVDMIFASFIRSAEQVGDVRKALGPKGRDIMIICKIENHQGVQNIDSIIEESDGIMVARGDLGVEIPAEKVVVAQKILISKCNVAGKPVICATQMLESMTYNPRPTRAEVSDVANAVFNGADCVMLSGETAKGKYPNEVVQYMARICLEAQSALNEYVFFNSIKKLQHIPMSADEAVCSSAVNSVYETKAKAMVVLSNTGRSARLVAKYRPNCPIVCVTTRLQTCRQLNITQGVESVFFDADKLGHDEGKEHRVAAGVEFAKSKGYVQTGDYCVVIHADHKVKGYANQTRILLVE
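Pyruvate kinase activity monitored as ATP production (luciferase luminescence). Conditions: 0.1 nM enzyme, 0.5 mM PEP, 0.1 mM ADP, 1 h, RT; normalized against uninhibited and no-enzyme wells.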
Numbers without * were called inactive; i = inactive; ? = inconclusive; . = not tested or not shown; ! = not confirmed by another sample. An excerpt weighted towards active compounds, which were near 5% of everything screened. Unless noted, calls follow the shape of the dose curve; as a rule, active = well fitted curve in the direction sought with a large enough effect; inconclusive = small, poorly fitted or top-dose-only effect, or another doubt; inactive = no such curve, though single readings can be large; an effect the other way counts as inactive or inconclusive. % is scaled to controls: 0 for no effect and ±100 for the full control effect.

SMILES	Tb PYK inh	HCMV antiviral	VACV mCherry inh	VACV Venus inh	LmPK inhibitor
CCOc1cccc(-c2nnc3sc(COc4ccccc4)nn23)c1	-3.0%	25.5	.	.	-2.1%
O=c1c2c(nc3c(-c4cccc(Br)c4)c[nH]n13)CCCC2	0.0%	-102.1*	.	.	10.1%
CC(Sc1nnc2c(n1)[nH]c1ccccc12)C(=O)NC1CCCCC1 (stereo not given)	5.0%	-30.0	-9.4%	1.6%	-6.6%
On1ccccc1=S	?	-98.9*	-1.2%	4.5%	.
CCN(CC)C1=CC(=[N+]2CCCC2)CC(C)(C)C1	-2.8%	-95.4*	-26.9%	-13.8%	-8.0%
Cc1ccc(S(=O)(=O)N2CCCCC2)cc1NC(=O)c1cnccn1	-7.1%	8.0	-12.5%	-0.8%	.
O=C(Nc1nn[nH]n1)c1cccc([N+](=O)[O-])c1	1.5%	2.6	3.2%	-2.1%	0.9%
C#CCOCCOCCOCCNc1nc(N2CCN(C(=O)CCCCCCCCCCNC(=O)[C@H](CCCCN)n3cc(CCO)nn3)CC2)nc(N2CCN(C(=O)CCCCCCCCCCNC(=O)[C@H](CCCCN)n3cc(C[C@@H](C)CC)nn3)CC2)n1	-4.6%	.	-27.3%	10µM*	.
CCCCN(CC)CCCNC(=O)C1CCN(c2nc3ccc(CC)cc3s2)CC1	-4.1%	-98.0*	-22.3%	-26.6%	.
CCOC(=O)Cc1c(C)nc2c(-c3cccc(Br)c3)c[nH]n2c1=O	-3.1%	-93.1*	i	-6.2%	1.2%
CCC(=O)Oc1ccc(-c2nc(-c3cccnc3)no2)cc1	-19.8%	36.8	.	.	7.94µM*
COc1ccccc1-n1c(-c2ccco2)n[nH]c1=S	10µM*	-12.1	i	-1.6%	?
CC(C)Cn1c(-c2cc([N+](=O)[O-])ccc2Cl)nc2c1c(=O)[nH]c(=O)n2Cc1ccccc1	-10.4%	-2.1	-25.3%	-12.0%	5.3%
CC(C)C(NS(=O)(=O)c1cc(C(=O)O)ccc1Cl)C(=O)O (stereo not given)	5.5%	7.1	i	1.8%	-1.1%
Cc1ccc(-n2c(C)nc3c(cnn3-c3ccc(F)cc3)c2=O)cc1	0.9%	-83.4*	-15.8%	-18.8%	-1.8%
COc1cccc(Nc2nc3ccccc3n3cnnc23)c1	-1.1%	101.1	-21.4%	-16.3%	-2.8%
COC(=O)C(NC(C)=O)(Nc1ccc(Br)cc1)C(=O)OC	-15.5%	109.9	i	-1.3%	0.0%
Cc1ccc(C)c(NC(=O)c2ccccc2NS(=O)(=O)c2cc([N+](=O)[O-])ccc2C)c1	-3.2%	-86.6*	.	.	2.1%
O=[N+]([O-])c1cccc(COc2ccc(CN3CCOCC3)cc2)c1	1.8%	76.9	-18.2%	-18.9%	.
O=C(NC1CCCCC1)[C@H](CSCc1ccccc1)N1Cc2ccccc2C1=O	-2.6%	-60.4*	19.0%	-14.1%	-1.8%
C=C(C)COc1ccc(-c2ncncc2-c2ccccc2OC)c(O)c1	-8.0%	-69.4*	-0.6%	-25.8%	-1.4%
Cc1c(CN2CCC(CO)(Cc3ccccc3)CC2)c2ccccc2n1C	1.7%	?	.	.	1.4%
CSc1nc(-c2ccccc2)c(-c2ccccc2)[nH]1	2.7%	6.4	.	.	2.3%
Cc1ccc(NC(=O)CC2SC(=O)NC2=O)cc1 (stereo not given)	-0.3%	9.7	-10.8%	-2.2%	-0.3%
COc1ccc(-c2cn(Cc3ccc(C(N)=O)cc3)c(-c3ccncc3)n2)cc1	-9.2%	92.9	-10.1%	-17.4%	.
SMILES	Tb PYK inh	HCMV antiviral	VACV mCherry inh	VACV Venus inh	LmPK inhibitor
COc1ccc(-c2csc(N(CCCN(C)C)C(=O)c3ccccc3C)n2)cc1	9.5%	-60.8*	?	?	-1.3%
CCS(=O)(=O)c1ncc(N(Cc2ccccc2)Cc2ccco2)c(C(=O)Nc2ccccc2C)n1	-12.2%	-9.6	-18.0%	-13.4%	.
O=C(CSc1nc(C(F)(F)F)cc(=O)[nH]1)N1CCCC1	3.9%	-15.6	-1.6%	-5.9%	.
C#CCOCCOCCOCCNc1nc(N2CCN(C(=O)CCCCCCCCCCNC(=O)[C@H](CCCCN)n3cc(C[C@@H](C)CC)nn3)CC2)nc(N2CCN(C(=O)CCCCCCCCCCNC(=O)[C@H](CCCN=C(N)N)n3cc(C[C@@H](C)CC)nn3)CC2)n1	2.3%	.	?	8.91µM*	.
CCOc1ccc(N2CC(c3nc4ccccc4n3CCCCOc3ccc(OC)cc3)CC2=O)cc1 (stereo not given)	-1.2%	-12.4	-21.5%	-17.9%	.
O=[N+]([O-])c1c(NCCCO)cc(N2CCN(Cc3ccc4c(c3)OCO4)CC2)c2nonc12	-10.2%	-77.7*	-5.6%	-23.7%	1.2%
COc1ccc(NS(=O)(=O)c2ccc3c(c2)N(C(C)=O)CC(C)S3)c(OC)c1 (stereo not given)	-4.8%	-85.1*	.	.	-6.7%
Cc1ccc(NC(=O)c2ccc(NCCN)c([N+](=O)[O-])c2)cc1Cl	0.5%	-81.7*	-12.9%	-12.4%	2.9%
Cc1ccc2c(c1)CCO[C@@]21O[C@H](CCO)C[C@H](O)[C@H]1O	-2.0%	3.6	i	-7.1%	.
O=C(Nc1ccc(-c2csc(Nc3ccccc3)n2)cc1)c1ccccc1	1.1%	-63.1*	?	?	-2.7%
Cc1ccc(/C=C/C(=O)OC(C)C(=O)Nc2ncc(Cl)cc2Cl)o1 (stereo not given)	-12.2%	-98.1*	-15.7%	-4.8%	-3.7%
S=C(S)OC1CC2CC1C1CCCC21 (stereo not given)	-1.5%	-60.3*	i	-3.9%	.
Cc1cc(C)nc(NS(=O)(=O)c2ccc(N)cc2)n1	4.5%	-65.7*	-5.3%	-8.3%	-3.2%
N#CCSc1nc2ccccc2c2nc3ccccc3n12	-5.1%	-103.1*	?	-19.3%	0.2%
CC(C)(C)n1nnnc1C(c1ccccc1)N1CCN(c2ncc(C(F)(F)F)cc2Cl)CC1 (stereo not given)	3.1%	-77.5*	i	-5.2%	.
CC(C)n1cnc(S(=O)(=O)N2CCCC(C(=O)NCc3ccccc3Cl)C2)c1 (stereo not given)	-4.2%	-36.0	3.4%	-0.3%	.
Cc1ccc(NC(=O)CCCN2C(=O)c3cccc4cccc(c34)C2=O)cc1	3.5%	-73.4*	i	-8.2%	4.3%
CCOC(=O)c1c(CSc2nc(C)cc(C)c2C#N)n(C)c2cc(Br)c(OC(C)=O)cc12	-5.9%	-94.2*	-8.6%	-0.9%	-3.5%
COc1ccc(C(=O)N2CCC(C)(C(=O)NS(=O)(=O)C3CC3)C2)cc1 (stereo not given)	-6.6%	-7.0	33.9%	2.2%	.
C[C@H]1CC[C@@]2(C)[C@@H](CC[C@@H]3[C@@H]2CC[C@]2(C)[C@@H](O)CC[C@@H]32)C1	-23.0%	-100.3*	-20.2%	-11.0%	5.0%
CN1CCN(CCCNC(=O)c2ccc3c(c2)N(Cc2ccc(F)cc2)CCS3)CC1	7.0%	-36.8	.	.	-2.1%
COc1ccccc1N1CCN(C(=O)C2CCCN(S(=O)(=O)c3ccc4c(c3)CCCN4C(C)=O)C2)CC1 (stereo not given)	-6.8%	-88.6*!	-24.6%	-13.4%	5.8%
Cc1ccc(S(=O)(=O)c2c(C)nn(C(C)(C)C)c2OC(=O)c2ccco2)cc1	-3.9%	33.4	.	?	1.7%
CC12CCC(C1)C(C)(C)C2OC(=O)c1ccccc1C(=O)O (stereo not given)	-3.0%	-37.1	.	.	-1.1%
